Reference: PubChem BioAssay (NCI)
Compounds without any hit were thinned out: in the full panel of roughly 83,000, 20% have a hit.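 Percent growth is the endpoint: 0 to 100 indicates growth inhibition (40 means 60% inhibition), 0 means no net growth, and negative values indicate cell death.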 Active and inactive are the calls of the source. Rule for the calls: active = growth percent below 10; inactive = the rest.

System: CAKI-1 renal
Assay: NCI-60 one-dose screen, 48 h (100 = growth as untreated, 0 = no growth, -100 = all killed)
Conditions: 10 µM unless noted

| SMILES | growth |
| --- | --- |
| CC(C)(C)c1cc(-c2nc3ccc(N4CCN(CCO)CC4)cc3[nH]2)cc(C(C)(C)C)c1O | 63.2% (inactive) |
| Clc1ccc(/C=C/c2nc(N3CCOCC3)c3nc(Cl)c(Cl)cc3n2)cc1 | 109% (inactive) |
| CCOC(=O)/C=C\C(=O)NC(N)=O | 96% (inactive) |
| CCC#CC[C@H]1C/C=C2/C(=O)C=C[C@@H]2C/C=C\CCCC(=O)O1 | 18.2% (inactive) |
| O=C(Cc1c(F)cccc1Cl)Nc1ccc(S(=O)(=O)Nc2ncccn2)cc1 | 91% (inactive) |
| C=CCc1cc(Cl)cc2c(OC(C)=O)c(C(C)=O)c(-c3ccccc3)nc12 | 87.5% (inactive) |
| Cc1c(C(=O)NCc2ccccc2)[n+](=O)c2cc(F)ccc2n1[O-] | 79.7% (inactive) |
| C=CCOc1cccc(/C=C/C(=O)c2sc(Nc3cccnc3)nc2C)c1 | 81% (inactive) |
| CCN(CC)S(=O)(=O)c1ccc2[nH]c(=O)cc(C(=O)Nc3ccc(OC)cc3OC)c2c1 | 120% (inactive) |
| O=C(Nc1cc(C(F)(F)F)cc(C(F)(F)F)c1)Nc1ccc(OCc2nnc(-c3ccc(Cl)cc3)o2)c(F)c1 | 4.76% (active) |
| O=C1CCCCN1CCCCC#Cc1ccccc1C#Cc1ccccn1 | 121% (inactive) |
| COc1ccc2c(c1)C=CC(C#N)N2C(=O)c1ccccc1 (stereo not given) | 23.6% (inactive) |
| CC1(C)OC2COC3(C(=O)O)OC(C)(C)OC3C2O1 (stereo not given) | 103% (inactive) |
| COc1cc(C2C=C(C)N=C3SC(C)=NN32)cc(OC)c1OC (stereo not given) | 103% (inactive) |
| O=C(/C=C/CN1CCOCC1)Nc1cc2c(Nc3cccc(Cl)c3F)ncnc2cc1OCCOC(F)F | 24.9% (inactive) |
| Cc1oc2nc[nH]c(=O)c2c1C(=O)/C=C/c1ccc(Cl)cc1 | 26.1% (inactive) |
| CCn1cc(C2NC(=O)c3cc(F)ccc3N2)c2cccc(Cl)c21 (stereo not given) | 34% (inactive) |
| CN(C)C/C=C/C(=O)Nc1cc2c(Nc3ccc(F)c(Cl)c3F)ncnc2cc1OCCOC(F)F | -15.3% (active) |
| CC(=O)Nc1ccc2c(c1)/C(=C\C=C/c1ccc([N+](C)(C)C)cc1)c1ccccc1-2 | 65.8% (inactive) |

| SMILES | growth |
| --- | --- |
| c1ccc([P+](CCC[P+](c2ccccc2)(c2ccccc2)c2ccccc2)(c2ccccc2)c2ccccc2)cc1 | 94.7% (inactive) |
| COc1ccc2c(c1)NC(=O)CN2c1nc(C)nc2ccccc12 | 29.3% (inactive) |
| CCCCCC/C=C\CCCCCCCCOc1ccc(CCOP(=O)(O)OCC[N+](C)(C)C)cc1 | 36.9% (inactive) |
| O=C(Nc1ccc(I)cc1)c1cc([N+](=O)[O-])ccc1O | 30.9% (inactive) |
| NC(=O)c1c(NC(=O)c2ccc3c(c2)OCO3)sc2c1CCC(=O)C2 | -80% (active) |
| O=C(CNC(=O)c1cccc2ccccc12)Nc1ccccc1Oc1ccccc1 | 31.6% (inactive) |
| COC12CC(=O)C(C(C)=O)=C(O)C1(C)c1c(O)c(C)c(O)c(C(C)=O)c1O2 (stereo not given) | 71.5% (inactive) |
| O=S(=O)(NCCCNc1nccc(-c2c(-c3ccccc3)nc3sccn23)n1)c1ccc(F)cc1 | 33.1% (inactive) |
| CCCCOc1nc2c(C)cccc2cc1C1CNC(=O)c2ccccc2N1 (stereo not given) | 52.1% (inactive) |
| C=CCN=C1NC(=O)/C(=C/c2cc(C(C)(C)C)c(O)c(C(C)(C)C)c2)S1 | 47.8% (inactive) |
| Nc1nc(-c2ccccc2)cs1 | 94% (inactive) |
| CC[C@H](C)[C@@H]1NC(=O)[C@H]([C@@H](C)O)NC(=O)C(Cc2ccccc2)NC(=O)[C@@H]2CCCN2C(=O)C(C(C)C)NC(=O)C(Cc2ccccc2)NC(=O)CNC(=O)[C@@H]2CCCN2C1=O (stereo not given in full) | 37.6% (inactive) |
| CCN(CC)CCSc1c2ccc(Cl)cc2nc2ccc(OC)cc12 | 91.3% (inactive) |
| Cc1cc2c(C(C)C)c(O)c(O)c(C=NCCCCC(=O)O)c2c(O)c1-c1c(C)cc2c(C(C)C)c(O)c(O)c(C=NCCCCC(=O)O)c2c1O | 73.1% (inactive) |
| COc1ccc(Cn2cc(COc3cc(/C=C/C(=O)c4cc(OC)c(OC)c(OC)c4)ccc3OC)nn2)cc1 | 17.5% (inactive) |
| Cc1ccc(C2=NN(c3ccc(S(=O)(=O)NC(=O)NCc4ccccc4)cc3)C(c3ccc(N(C)C)cc3)C2)c(C)c1 (stereo not given) | 47.7% (inactive) |
| c1ccc2c(c1)Oc1ccccc1C2C1c2ccccc2Oc2ccccc21 | 74.5% (inactive) |
| COc1ccc(S(=O)(=O)Nc2cc(/C=C\c3cc(OC)c(OC)c(OC)c3)cc(OC)c2OC)cc1OC | 24.4% (inactive) |
| COC1=CC(c2ccc[nH]2)=N/C1=C\c1[nH]c(C)c(CCCn2cc(CCCCCCCCC[C@@H]3Cc4cc(O)ccc4C4CC[C@]5(C)[C@@H](O)CC[C@H]5C43)nn2)c1C (stereo not given in full) | 71% (inactive) |

System: A498 renal
Assay: as above
Conditions: 10 µM unless noted

| SMILES | growth |
| --- | --- |
| CC(C)(C)c1cc(-c2nc3ccc(N4CCN(CCO)CC4)cc3[nH]2)cc(C(C)(C)C)c1O | 86.1% (inactive) |
| CCOC(=O)/C=C\C(=O)NC(N)=O | 107% (inactive) |
| CCC#CC[C@H]1C/C=C2/C(=O)C=C[C@@H]2C/C=C\CCCC(=O)O1 | 46.5% (inactive) |
| O=C(Cc1c(F)cccc1Cl)Nc1ccc(S(=O)(=O)Nc2ncccn2)cc1 | 98.4% (inactive) |
| C=CCc1cc(Cl)cc2c(OC(C)=O)c(C(C)=O)c(-c3ccccc3)nc12 | 110% (inactive) |
| Cc1c(C(=O)NCc2ccccc2)[n+](=O)c2cc(F)ccc2n1[O-] | 101% (inactive) |
| COc1ccc(C(=O)c2cc(OC)c(OC)c(OC)c2)cc1/C=C/C(=O)c1ccc2c(c1)OCO2 | 71.9% (inactive) |
| O=C(Nc1cc(C(F)(F)F)cc(C(F)(F)F)c1)Nc1ccc(OCc2nnc(-c3ccc(Cl)cc3)o2)c(F)c1 | -7.1% (active) |
| O=C1CCCCN1CCCCC#Cc1ccccc1C#Cc1ccccn1 | 114% (inactive) |
| COc1ccc2c(c1)C=CC(C#N)N2C(=O)c1ccccc1 (stereo not given) | -5.22% (active) |
| CC1(C)OC2COC3(C(=O)O)OC(C)(C)OC3C2O1 (stereo not given) | 91.7% (inactive) |
| COc1cc(C2C=C(C)N=C3SC(C)=NN32)cc(OC)c1OC (stereo not given) | 81.8% (inactive) |
| O=C(/C=C/CN1CCOCC1)Nc1cc2c(Nc3cccc(Cl)c3F)ncnc2cc1OCCOC(F)F | 7.02% (active) |
| Cc1oc2nc[nH]c(=O)c2c1C(=O)/C=C/c1ccc(Cl)cc1 | 62.4% (inactive) |
| CCn1cc(C2NC(=O)c3cc(F)ccc3N2)c2cccc(Cl)c21 (stereo not given) | -11.4% (active) |
| CN(C)C/C=C/C(=O)Nc1cc2c(Nc3ccc(F)c(Cl)c3F)ncnc2cc1OCCOC(F)F | -47.7% (active) |

| SMILES | growth |
| --- | --- |
| CC(=O)Nc1ccc2c(c1)/C(=C\C=C/c1ccc([N+](C)(C)C)cc1)c1ccccc1-2 | 86% (inactive) |
| c1ccc([P+](CCC[P+](c2ccccc2)(c2ccccc2)c2ccccc2)(c2ccccc2)c2ccccc2)cc1 | 86.1% (inactive) |
| COc1ccc2c(c1)NC(=O)CN2c1nc(C)nc2ccccc12 | -4.89% (active) |
| CCCCCC/C=C\CCCCCCCCOc1ccc(CCOP(=O)(O)OCC[N+](C)(C)C)cc1 | 95.6% (inactive) |
| O=C(Nc1ccc(I)cc1)c1cc([N+](=O)[O-])ccc1O | -27.9% (active) |
| NC(=O)c1c(NC(=O)c2ccc3c(c2)OCO3)sc2c1CCC(=O)C2 | -3.77% (active) |
| O=C(CNC(=O)c1cccc2ccccc12)Nc1ccccc1Oc1ccccc1 | -14.9% (active) |
| COC12CC(=O)C(C(C)=O)=C(O)C1(C)c1c(O)c(C)c(O)c(C(C)=O)c1O2 (stereo not given) | 61.1% (inactive) |
| CCCCOc1nc2c(C)cccc2cc1C1CNC(=O)c2ccccc2N1 (stereo not given) | 55.3% (inactive) |
| Nc1nc(-c2ccccc2)cs1 | 81.5% (inactive) |
| CC[C@H](C)[C@@H]1NC(=O)[C@H]([C@@H](C)O)NC(=O)C(Cc2ccccc2)NC(=O)[C@@H]2CCCN2C(=O)C(C(C)C)NC(=O)C(Cc2ccccc2)NC(=O)CNC(=O)[C@@H]2CCCN2C1=O (stereo not given in full) | 26.1% (inactive) |
| CCN(CC)CCSc1c2ccc(Cl)cc2nc2ccc(OC)cc12 | 100% (inactive) |
| COc1ccc(Cn2cc(COc3cc(/C=C/C(=O)c4cc(OC)c(OC)c(OC)c4)ccc3OC)nn2)cc1 | 81.4% (inactive) |
| Cc1ccc(C2=NN(c3ccc(S(=O)(=O)NC(=O)NCc4ccccc4)cc3)C(c3ccc(N(C)C)cc3)C2)c(C)c1 (stereo not given) | 51% (inactive) |
| c1ccc2c(c1)Oc1ccccc1C2C1c2ccccc2Oc2ccccc21 | 91.8% (inactive) |
| COC1=CC(c2ccc[nH]2)=N/C1=C\c1[nH]c(C)c(CCCn2cc(CCCCCCCCC[C@@H]3Cc4cc(O)ccc4C4CC[C@]5(C)[C@@H](O)CC[C@H]5C43)nn2)c1C (stereo not given in full) | 62.1% (inactive) |
